Reference: PubChem BioAssay AID540345 (The Scripps Research Institute Molecular Screening Center, 2011)
Values without a mark were called inactive. The rule behind the calls is not given here.

Tested on: Rolipram
Assay: off-target binding and CYP inhibition panel, profiling panel, selectivity assay for GPR7 antagonist project, biochemical, Ricerca HitProfilingScreen, CYP450, set 2 (AID 540345)
Conditions: Ricerca radioligand binding/CYP panel, at 10 µM, stronger effect = higher value

COc1ccc(Oc2c(Cl)cnn(C3c4ccccc4-c4ccccc43)c2=O)cc1
inhibition: 5%
